Measured values: PubChem BioAssay (Tox21)
Inconclusive results are not listed. Activity calls are given as the source filed them. Unless noted, calls follow the shape of the dose curve; as a rule, active = well fitted curve in the direction sought with a large enough effect in the repeat runs; inconclusive = weak or mixed curves; inactive = no such curve, though single readings can be large; an effect the other way counts as inactive or inconclusive.

Experiments:
[1] = qHTS assay for small molecules that induce genotoxicity in human embryonic kidney cells expressing luciferase-tagged ATAD5 (AID 651632); also: nearly all actives have a fitted effect of over 15% in size
Method in brief: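 HEK293T cells carrying a luciferase reporter tagged to ATAD5 were exposed to compound or DMSO vehicle for 16 hr at 37C, 5% CO2. Amplite was added, and after 30 min at room temperature luciferase activity was read as a marker of ATAD5 induction.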

[2] = qHTS assay for small molecules that induce genotoxicity in human embryonic kidney cells expressing luciferase-tagged ATAD5 - cell viability (AID 651634; calls by dose curve; also: nearly all actives have a fitted effect of over 25% in size)
Method in brief: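 HEK293T cells expressing luciferase-tagged ATAD5 were exposed to compound or DMSO for 15.5 hr at 37C, 5% CO2. Viability was then read as live-cell protease activity by CellTiter-Fluor fluorescence after 30 min at 37C.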

[3] = qHTS assay to test for compound auto fluorescence at 590 nm (red) in HepG2 cells (AID 720674)
Method in brief: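 Intrinsic compound fluorescence in the red window (Ex/Em 540/590 nm) is measured in attached HepG2 cells exposed for 1 hr, DMSO vehicle as baseline, benchmarked to Rose Bengal sodium.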

[4] = qHTS assay to test for compound auto fluorescence at 535 nm (green) in HepG2 cells (AID 720675)
[5] = qHTS assay to test for compound auto fluorescence at 460 nm (blue) in HEK293 cells (AID 720678)
Method in brief: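 Auto fluorescence in the blue band was quantified as triamterene equivalency. HEK293 cells were seeded at 2,000/well, dosed after a 4-5 hr attachment, and kept overnight at 37C before the 405/460 nm reading.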

[6] = qHTS assay to test for compound auto fluorescence at 590 nm (red) in HEK293 cells (AID 720679)
Method in brief: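 Autofluorescence equivalency to Rose Bengal sodium, 540/590nm, in HEK293 cells exposed overnight to 23 nL compound per well.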

[7] = qHTS assay to test for compound auto fluorescence at 535 nm (green) in HEK293 cells (AID 720680)
[8] = qHTS assay to test for compound auto fluorescence at 460 nm (blue) in HEK293 cell free culture (AID 720681)
Method in brief: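 Test compounds were pinned into cell-free culture medium (DMEM with 10% FBS) and fluorescence was read directly at Ex/Em 405/460 nm. Signals were expressed as fluorescence equivalents of triamterene, with DMSO vehicle as control.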

[9] = qHTS assay to test for compound auto fluorescence at 590 nm (red) in HepG2 cell free culture (AID 720684)
Method in brief: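 Red fluorescence (540 nm excitation, 590 nm emission) was measured after compound transfer into cell-free MEM supplemented with 10% FBS. Values are equivalencies against Rose Bengal sodium.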

[10] = qHTS assay to test for compound auto fluorescence at 460 nm (blue) in HepG2 cell free culture (AID 720685)
Method in brief: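 Compound (23 nL) or DMSO pinned into cell-free MEM with 10% FBS; blue fluorescence read at 405/460 nm excitation/emission, expressed as auto-fluorescence equivalency to triamterene.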

[11] = qHTS assay to test for compound auto fluorescence at 535 nm (green) in HepG2 cell free culture (AID 720686)
[12] = qHTS assay to test for compound auto fluorescence at 460 nm (blue) in HepG2 cells (AID 720687)
Method in brief: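 Cells (2,000/well in MEM with 10% FBS) attached overnight at 37 C, then were exposed to compound or DMSO for 1 hr at 37 C, 5% CO2. Fluorescence read at Ex/Em 405/460 nm, expressed as triamterene-equivalent signal.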

[13] = target: Glucocorticoid receptor (Homo sapiens) (UniProt P04150); assay: qHTS assay to identify small molecule agonists of the glucocorticoid receptor (GR) signaling pathway (AID 720691; active = well fitted activation curve with a large enough effect in the signal ratio in the repeat runs, not every such curve was filed as active; the % refers to the signal ratio)
Chain of Glucocorticoid receptor (Homo sapiens) (P04150 whole entry, looked up): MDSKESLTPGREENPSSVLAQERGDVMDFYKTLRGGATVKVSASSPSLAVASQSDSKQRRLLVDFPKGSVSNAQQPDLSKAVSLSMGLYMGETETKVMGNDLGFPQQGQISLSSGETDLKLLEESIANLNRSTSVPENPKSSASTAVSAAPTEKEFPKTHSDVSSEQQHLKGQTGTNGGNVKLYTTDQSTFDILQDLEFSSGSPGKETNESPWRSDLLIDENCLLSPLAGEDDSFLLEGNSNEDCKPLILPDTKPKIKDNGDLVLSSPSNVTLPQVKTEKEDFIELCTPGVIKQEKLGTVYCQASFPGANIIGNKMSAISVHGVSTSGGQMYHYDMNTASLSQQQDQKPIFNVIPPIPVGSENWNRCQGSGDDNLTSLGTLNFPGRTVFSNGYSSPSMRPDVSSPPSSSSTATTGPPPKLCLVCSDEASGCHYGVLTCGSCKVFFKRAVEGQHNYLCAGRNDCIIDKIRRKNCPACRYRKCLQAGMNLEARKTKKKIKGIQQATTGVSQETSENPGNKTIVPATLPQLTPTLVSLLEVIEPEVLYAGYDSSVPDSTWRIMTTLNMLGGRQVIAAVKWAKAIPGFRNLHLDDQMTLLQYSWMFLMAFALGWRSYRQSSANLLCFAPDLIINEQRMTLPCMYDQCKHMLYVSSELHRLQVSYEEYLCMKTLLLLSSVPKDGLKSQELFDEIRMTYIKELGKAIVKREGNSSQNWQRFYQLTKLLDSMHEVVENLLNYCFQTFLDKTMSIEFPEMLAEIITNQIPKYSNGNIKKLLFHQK
Method in brief: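 GR-bla HeLa cells (beta-lactamase reporter under glucocorticoid response element) were plated 4 h at 37 C/5% CO2, given compounds in DMSO, and incubated 18 h at 37 C. LiveBLAzer B/G FRET substrate was added for 2 h at room temperature, then fluorescence intensity read.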

[14] = target: Glucocorticoid receptor (Homo sapiens) (UniProt P04150); assay: qHTS assay to identify small molecule antagonists of the glucocorticoid receptor (GR) signaling pathway (AID 720692; active = well fitted inhibition curve with a large enough effect in the signal ratio in the repeat runs, not every such curve was filed as active; the % refers to the signal ratio)
Method in brief: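 GR-bla HeLa cells (beta-lactamase reporter under glucocorticoid response element) were pre-plated 4 h at 37 C, treated with compounds plus 5 nM dexamethasone (final) for 18 h, then read by LiveBLAzer B/G FRET fluorescence after 2 h.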

[15] = qHTS assay for small molecule agonists of the p53 signaling pathway - cell viability (AID 651633; calls by dose curve;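 also: p53RE-bla HCT reporter cells with a stable beta-lactamase p53 reporter; series mostly up to about 83 µM; nearly all actives have a fitted effect of over 30% in size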)
Method in brief: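 p53RE-bla cells, seeded at 4,000 per well and rested 5 h at 37 C/5% CO2, received compounds in DMSO for 16 h at 37 C. CellTiter-Glo was then added, and luminescence was read after 30 min at room temperature to gauge cytotoxicity.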

[16] = qHTS assay for small molecule disruptors of the mitochondrial membrane potential - cell viability (AID 720634; calls by dose curve;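 also: human HepG2 liver cancer cells; series mostly up to about 83 µM; nearly all actives have a fitted effect of over 20% in size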)
Method in brief: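 HepG2 cells seeded overnight at 37 C, then exposed to compound or DMSO for 1 hr at 37 C, 5% CO2. m-MPI dye added, then CellTiter-Glo for 30 min at room temperature; viability read as ATP luminescence.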

[17] = qHTS assay for small molecule disruptors of the mitochondrial membrane potential (AID 720635); also: potency is read from the fitted curve at half-maximal effect
Method in brief: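 HepG2 cells (2,000/well) attached overnight at 37C, then took compound for 1 hr at 37C, 5% CO2. Mito-MPS dye was added for 30 min; fluorescence was read at 490/535 nm (monomers) and 540/590 nm (aggregates).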

[18] = qHTS assay to test for compound auto fluorescence at 590 nm (red) in HEK293 cell free culture (AID 720683)
Method in brief: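 Tox21 10K library compounds were pinned into cell-free DMEM with 10% FBS and fluorescence was read at excitation 540 nm. Activity is expressed as Rose Bengal sodium equivalency.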

[19] = qHTS assay to test for compound auto fluorescence at 535 nm (green) in HEK293 cell free culture (AID 720682)
Method in brief: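 Read-out: 485/535 nm fluorescence intensity, calibrated against fluorescein. Medium only (DMEM + 10% FBS, no cells); test compound or DMSO vehicle added by pintool before plate reading.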
% is scaled to controls: 0 for no effect and ±100 for the full control effect.

CCCCCCCCCCCCSCCOCCO
inactive: Potency [1] | Potency [2] | outcome [3] | outcome [4] | Potency [5] | outcome [6] | outcome [7] | Potency [8] | outcome [9] | outcome [10] | outcome [11] | outcome [12] | Potency [13] | Potency [14]

NC(=O)c1cc[n+](CC2=C(C(=O)[O-])N3C(=O)[C@@H](NC(=O)Cc4cccs4)[C@H]3SC2)cc1
inactive: Potency [1] | Potency [15] | Potency [16] | Potency [17] | fluorescence, relative to Rose Bengal [3] -0.33% [at 18.6 µM] | fluorescence, % of fluorescein control [4] -0.0242% [at 18.6 µM] | fluorescence, % of triamterene [5] 0.803% [at 18.6 µM] | fluorescence, % of fluorescent control [6] 0.0624% [at 18.6 µM] | fluorescence, % of fluorescein [7] 0.0094% [at 18.6 µM] | fluorescence, % of fluorescent control [8] 0.628% [at 18.6 µM] | fluorescence, % of fluorescent control [18] 0.0033% [at 18.6 µM] | fluorescence, % of Rose Bengal [9] 0.512% [at 18.6 µM] | fluorescence, % of fluorescent control [10] 0.491% [at 18.6 µM] | fluorescence, % of fluorescein control [11] -0.0061% [at 18.6 µM] | fluorescence, % of fluorescent control [12] 0.406% [at 18.6 µM]

O=C1c2ccccc2C(=O)c2c1ccc(O)c2O
active: Potency [17] 9.44 µM
inactive: Potency [1] | Potency [15] | Potency [16] | outcome [3] | outcome [4] | Potency [5] | outcome [6] | outcome [7] | Potency [8] | outcome [19] | outcome [18] | outcome [10] | outcome [11] | outcome [12] | Potency [13]

CCCCC(CC)COCCC#N (configuration not stated)
inactive: Potency [1] | Potency [15] | Potency [16] | Potency [17] | outcome [3] | outcome [4] | Potency [5] | outcome [6] | Potency [8] | outcome [19] | outcome [18] | outcome [9] | outcome [10] | outcome [11] | outcome [12] | Potency [13] | Potency [14]

Cc1nc2sccn2c(=O)c1CCN1CCC(=C(c2ccc(F)cc2)c2ccc(F)cc2)CC1
inactive: Potency [1] | Potency [2] | Potency [16] | outcome [3] | outcome [4] | Potency [5] | outcome [6] | outcome [7] | Potency [8] | outcome [19] | outcome [18] | outcome [9] | outcome [10] | outcome [11] | outcome [12]

CCOC(C)OCC
inactive: Potency [1] | Potency [15] | Potency [16] | outcome [3] | outcome [4] | Potency [5] | outcome [6] | outcome [7] | Potency [8] | outcome [19] | outcome [18] | outcome [9] | outcome [10] | outcome [11] | outcome [12] | Potency [13]

CC(C)CC(C)(C)C
inactive: Potency [1] | Potency [16] | outcome [3] | outcome [4] | Potency [5] | outcome [6] | outcome [7] | Potency [8] | outcome [9] | outcome [10] | outcome [11] | outcome [12] | Potency [13]

CCCc1nc(C)c2c(=O)[nH]c(-c3cc(S(=O)(=O)N4CCN(CC)CC4)ccc3OCC)nn12
inactive: Potency [1] | Potency [16] | outcome [3] | outcome [4] | Potency [5] | outcome [6] | Potency [8] | outcome [19] | outcome [18] | outcome [9] | outcome [10] | outcome [11] | outcome [12] | Potency [13] | Potency [14]

COc1ccc(/C=C/c2cc(OC)cc(=O)o2)cc1
inactive: Potency [2] | Potency [16] | outcome [3] | outcome [4] | Potency [5] | outcome [6] | outcome [7] | outcome [9] | outcome [10] | outcome [11] | outcome [12]
